Assay results: PubChem BioAssay
Results with a measured potency or affinity are listed apart. The source made the active and inactive calls.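 The calls were made as follows: active = a fitted half-maximal concentration no higher than twice the top valid tested dose, with signal falling as cells die; inconclusive = flat curve between -70% and -30%, or poor fit; inactive = the rest, including signal rising instead of falling.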

test: viability loss in HeLa cells – cell-based, ATP luminescence, cherry-pick samples, cytotoxicity control, dose response (AID 687004); details: ATP luminescence (CellTiter-Glo), 48 h; series mostly up to 26 µM; activity change, negative = cytotoxicity: at the top concentration;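 also: 0% = neutral control median and -100% = staurosporine 10 µM control median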

Row | Structure (SMILES) | activity change, negative = cytotoxicity
1 | CO[C@@H]1CN(C)C(=O)c2ccc(NC(=O)C3CC3)cc2OC[C@H](C)N(C(=O)c2ccncc2)C[C@H]1C | -3.56% (inactive)
2 | CCCC#Cc1cnc2c(c1)C(=O)N([C@@H](C)CO)C[C@H](C)[C@H](CN(C)C(=O)Nc1cccc(F)c1)O2 | 17.2% (inactive)
3 | Cc1cccc(C)c1NC(=O)CNC(=O)C1CCCC1 | 1.76% (inactive)
4 | COc1ccc(NC(=O)N(C)C[C@H]2OCCCC[C@@H](C)Oc3ccc(NC(=O)c4ccccc4)cc3C(=O)N([C@@H](C)CO)C[C@H]2C)cc1 | -2.66% (inactive)
5 | CC1(C(=O)Nc2ccc3ccccc3c2)CCC(=O)N1C1CC1 (stereo not drawn) | 5.35% (inactive)
6 | CO[C@H]1CN(C)C(=O)c2cc(NC(=O)C3CCOCC3)ccc2OC[C@@H](C)NC[C@H]1C | 11.3% [at 23.5 µM] (inactive)
7 | CN1[C@H](C(=O)N2CCc3ccccc3C2)[C@@H](CO)[C@@H]2Cn3c(ccc(-c4cccnc4)c3=O)[C@@H]21 | 6.5% (inactive)
8 | C/C=C/c1ccc([C@@H]2[C@@H](CNC(=O)C3CC3)N(C(=O)CC)[C@H]2CO)cc1 | -2.12% (inactive)
9 | C[C@@H]1CN([C@@H](C)CO)C(=O)CCCn2nncc2CO[C@H]1CN(C)Cc1cccc(C(F)(F)F)c1 | -6.94% (inactive)
10 | O=C(C[C@@H]1CC[C@@H]2[C@H](COC[C@H](O)CN2Cc2cccc(C(F)(F)F)c2)O1)NCc1ccccc1 | -1.83% (inactive)
11 | CCC(=O)N[C@H]1C=C[C@@H](CC(=O)OC)O[C@@H]1CO | 2.92% (inactive)
12 | C[C@H]1CN([C@@H](C)CO)C(=O)c2cccc(NS(C)(=O)=O)c2O[C@H]1CN(C)C(=O)Nc1ccc2c(c1)OCO2 | -4.53% (inactive)
13 | C[C@H]1CN([C@@H](C)CO)C(=O)Cc2cc(NC(=O)Nc3cccc4ccccc34)ccc2O[C@H]1CN(C)S(=O)(=O)c1cccs1 | 6.82% (inactive)
